Bioassay records (PubChem BioAssay)
In the library only some 6.2% were active in any assay of this set; here they are far more common.
NTR1 ag – agonists of human neurotensin receptor NTR1; P30989; NTR1-U2OS beta-arrestin-GFP spot imaging, agonist mode; activation, % at 20 µM; 330,000 compounds, 0.17% hits;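 active means activation at or above 40% of the spot to cytoplasm intensity ratio, with at least 20 cells analyzed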
Mot1-301 SUMO – blocks SUMOylation pathway, rescuing yeast Mot1-301 growth | S. cerevisiae Mot1-301 growth rescue, ATP luminescence, 38.5C; percent above DMSO median, 100 means doubled | growth rescue, % at 18.8 µM | 320,000 compounds, 1% hits | AID 2716;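 active means every valid replicate shows activation above 250% relative to neutral control wells; inactive means the rest, any valid replicate at or below 250%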
AI-2 QS mod – Vibrio harveyi AI-2 quorum sensing modulation | Vibrio harveyi JMH597 AI-2 luminescence/OD600 ratio, 9 h; stronger effect = lower value; strain lacks LuxN and CqsS sensors; 0 = neutral-control median | activity change, % at 7.5 µM | 300,000 compounds, 0.4% hits; in the data active means activity change below about -75%, passing the limit was not always enough;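 further: luminescence divided by OD600 gain over 9 h not by final OD600 alone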
Cardio protect – modulators protecting cardiomyocytes from myocardial damage | H9c2 cardiomyocytes, H2O2 injury protection, ATPLite, 2 h | protection from H2O2 cell death, % at 20 µM | 360,000 compounds, 0.63% hits;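 active means compounds giving at least 50% protection of heart cells from peroxide-induced death in the single-dose screen, raw or plate-pattern-corrected value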
AHR act – activates the human aryl hydrocarbon receptor. AHR-responsive luciferase reporter cells, luminescence. activation, % at 5 µM. 320,000 compounds, 2.5% hits; in the data active means activation above about 47%
Target sequence (P35869 whole entry, looked up): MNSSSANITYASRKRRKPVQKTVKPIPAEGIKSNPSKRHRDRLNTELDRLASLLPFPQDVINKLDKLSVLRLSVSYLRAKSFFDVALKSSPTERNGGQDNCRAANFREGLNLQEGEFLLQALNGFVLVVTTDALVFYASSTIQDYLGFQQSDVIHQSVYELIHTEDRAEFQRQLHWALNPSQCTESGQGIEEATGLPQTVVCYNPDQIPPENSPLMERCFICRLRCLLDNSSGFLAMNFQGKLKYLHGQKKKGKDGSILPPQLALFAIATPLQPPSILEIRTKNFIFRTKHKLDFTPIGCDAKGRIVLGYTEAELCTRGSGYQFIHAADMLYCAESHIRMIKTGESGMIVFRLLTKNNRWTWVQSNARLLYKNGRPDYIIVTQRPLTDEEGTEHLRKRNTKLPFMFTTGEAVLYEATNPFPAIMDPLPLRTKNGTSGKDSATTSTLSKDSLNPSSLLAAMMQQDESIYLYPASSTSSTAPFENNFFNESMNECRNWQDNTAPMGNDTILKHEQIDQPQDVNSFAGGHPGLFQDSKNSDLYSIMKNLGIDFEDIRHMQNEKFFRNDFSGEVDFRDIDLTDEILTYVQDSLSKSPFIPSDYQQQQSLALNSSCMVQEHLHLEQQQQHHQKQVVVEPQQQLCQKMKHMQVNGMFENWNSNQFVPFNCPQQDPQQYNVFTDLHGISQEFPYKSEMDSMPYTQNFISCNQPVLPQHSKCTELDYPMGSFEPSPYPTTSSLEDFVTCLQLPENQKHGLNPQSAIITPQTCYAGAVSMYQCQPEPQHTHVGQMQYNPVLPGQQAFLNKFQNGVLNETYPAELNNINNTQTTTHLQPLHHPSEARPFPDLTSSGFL
NR3A LBD binder – modulates the human NR3A ligand-binding domain. NR3A LBD differential scanning fluorimetry, Tm shift; 0% = protein alone, 100% = glycine-bound protein. Tm shift relative to glycine control, % at 25 µM. 340,000 compounds, 2.5% hits;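 active means melting temperature shift of at least 10% of the positive control shift, at one fixed dose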
AHR act cf – confirmation of human aryl hydrocarbon receptor activators. human cells, AHR-responsive luciferase reporter, luminescence. activation, % at 9 µM. 2,300 compounds, 87% hits. shares compounds with AHR act; in the data active means activation above about 49%;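 further: HepG2 hepatoma cells carrying a DRE-driven firefly luciferase reporter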
PXR act counter – counter-screen for AHR activators: human PXR activators; shares compounds with AHR act; cell-based PXR reporter, luciferase luminescence; activation, % at 11.6 µM; 2,300 compounds, 88% hits; in the data active means activation above about 11%;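 further: human hepatoma DPX-2 cells expressing full-length human PXR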
Hits are given with their value; . = inactive; / = no result given.

SMILES	NTR1 ag	Mot1-301 SUMO	AI-2 QS mod	Cardio protect	AHR act	NR3A LBD binder	AHR act cf	PXR act counter
O=C(N/N=C\c1ccccc1)c1ccccc1-n1cccc1	.	.	.	.	92	.	111	38
C=C1c2cccc(O)c2C(=O)C2C(=O)[C@]3(O)C(=O)C(C(N)=O)C(=O)[C@@H](N(C)C)[C@@H]3[C@@H](O)[C@H]12 (stereo not given in full)	.	/	/	.	.	.	/	/
Cc1ccc(S(=O)(=O)N2CCCCC2)cc1NC(=O)c1ccc(=O)[nH]c1	/	/	/	.	/	/	/	/
Cc1cc(C(F)(F)F)n2ncc(-c3ccc(F)cc3)c2n1	.	.	.	.	88	.	120	23
COc1cc(C(=O)NCC(c2cccs2)N2CCOCC2)c([N+](=O)[O-])cc1OC (stereo not given)	.	.	.	.	.	.	/	/
CCOC(=O)Cc1cc(-c2ccc(OC)cc2)nc2ccc3ccccc3c12	.	.	.	.	128.6	.	107.6	16.3
O=C1c2ccccc2C(=O)N1CCc1ccccn1	.	.	.	.	99.3	.	99.9	10.1
N#Cc1ccc(CN2C(=O)NC3(CCCCCC3)C2=O)cc1	.	.	.	.	.	.	/	/
Cc1ccc(/C=N/N2CCN(c3ccccc3)CC2)cc1	.	.	.	.	.	.	/	/
CCOc1ccc(CCNC(=O)CCc2nnc3ccc(N4CCCCC4)nn23)cc1OCC	.	.	.	.	.	.	/	/
CCOc1ccccc1NC(=O)Nc1ccc2c(c1)OCO2	.	.	.	.	103	.	115	97
Cc1ccc(S(=O)(=O)NC(=O)C2(C)CCN2C(=O)CCc2ccc(Cl)cc2Cl)nc1 (stereo not given)	/	/	/	.	/	/	/	/
COC(CNC(=O)c1cn(C)c2ccc(S(=O)(=O)N(C)C3CCCCC3)cc2c1=O)OC	.	.	/	.	.	.	/	/
Cc1cc(Br)c(NC(=O)CN2C(=O)NC3(CCOc4ccccc43)C2=O)c(Br)c1 (stereo not given)	/	/	/	.	/	/	/	/
C/C(=N\N=c1/sc2ccccc2n1C)c1ccccn1	.	.	.	.	104	.	143	26
O=C(NCCN1CCOCC1)c1cccc(S(=O)(=O)NCc2ccccc2)c1	.	.	.	.	.	.	/	/
CC(=O)N1CCN(S(=O)(=O)c2ccccc2)C1c1ccccc1 (stereo not given)	.	.	.	.	102	.	.	63
Nc1cc(C(F)(F)F)ccc1OCC1CCCO1 (stereo not given)	.	.	.	.	.	.	/	/
O=c1[nH]c(SCc2ccccc2Cl)nc2c1cnn2-c1ccccc1	.	.	.	.	117	.	77	105
O=c1c2ccccc2cnn1-c1ccc(Br)cc1	.	.	.	.	136	.	109	38
Nc1ccccc1C(=O)NNc1c2ccccc2nc2ccccc12	.	.	.	.	96	.	105	64
CC(C)C(=O)Nc1nnc(NC(=S)Nc2ccccc2)s1	.	.	.	.	104	.	61	21
O=C(NC(=S)Nc1ccc2oc(=O)ccc2c1)c1cc2ccccc2o1	.	.	.	.	.	.	/	/
CCOc1ccc(C(=O)N/N=C/c2cccc3cccnc23)cc1	.	.	.	.	.	.	/	/
CCOc1cccnc1Sc1ccccc1	.	.	.	.	.	.	/	/
SMILES	NTR1 ag	Mot1-301 SUMO	AI-2 QS mod	Cardio protect	AHR act	NR3A LBD binder	AHR act cf	PXR act counter
COc1cccc(C2=NC(C)(C)NC(c3ccccc3O)C2)c1 (stereo not given)	.	.	.	.	82	.	.	52
COc1ccccc1C=NNc1ccc([N+](=O)[O-])cn1	/	/	/	.	/	.	/	/
CCCCN(CC)C(=O)CSc1nc2n[nH]c(C)c2c(=N)n1-c1cccc(C)c1	.	.	.	.	86	.	.	147
Cc1cc(C)nc(Nc2n[nH]c(-c3ccccc3C)n2)n1	.	.	.	.	87	.	131	45
Cc1sc2nc[nH]c(=O)c2c1-c1ccc(F)cc1	.	.	.	.	.	.	/	/
COc1cccc(CNC(=O)c2ccc(CS(=O)Cc3ccccc3Cl)o2)c1 (stereo not given)	/	/	/	.	/	/	/	/
COCC(=O)Nc1nnc(-c2ccc(C(C)(C)C)cc2)s1	.	.	.	.	86	.	99	30
Cc1ccc2nc(SCC(=O)Nc3ccc(F)c([N+](=O)[O-])c3)[nH]c2c1	.	.	.	.	98.8	.	114.5	26.8
c1cc(CSc2nnc(-c3ccc4c(c3)OCO4)o2)ccn1	.	.	.	.	88	.	52	24
Fc1ccc(-c2csc(Nc3ccccn3)n2)cc1	.	.	/	.	83	.	107	18
O=C(CN1C2=NCCN2c2ccccc21)C12CC3CC(CC(C3)C1)C2	.	.	.	.	82	.	48	58
COc1ccc(NC(=O)c2cc(-c3cc(Cl)ccc3OC)n[nH]2)c(C)c1	/	/	/	.	/	/	/	/
O=C(NC(=S)N1CCCc2ccccc21)c1ccc(Br)cc1	.	.	.	.	87.9	.	84.1	19.6
COc1ccc(C(=O)O/N=C(\N)c2ccccc2)c(OC)c1	.	.	.	.	97	.	56	.
N#Cc1nc(-c2ccc(F)cc2)oc1NCCCn1ccnc1	.	.	.	/	106	/	97	30
Cc1cccc2sc(N(CCCN3CCOCC3)C(=O)CS(=O)(=O)c3ccc(F)cc3)nc12	.	.	.	.	.	.	/	/
Cc1cc(-c2ccccc2)nc(N2CCN(c3ccccn3)CC2)n1	.	.	.	.	81.4	.	92.7	18.8
Cc1ccc(NC2=C(NC(=O)c3ccccc3)C(=O)c3ccccc3C2=O)cc1Cl	.	.	.	.	104.3	20.2	106.3	92.9
O=C1CN(c2nc(-c3cccnc3)nc3sc4c(c23)CCCC4)CCN1	.	.	.	.	.	.	/	/
c1ccc(-c2nnc(-c3ccncc3)o2)cc1	.	.	.	.	.	.	/	/
CCc1ccc(C(=O)Nc2cc(S(=O)(=O)N3CCOCC3)ccc2N2CCOCC2)cc1	.	.	/	.	.	.	/	/
Cc1ccsc1C(=O)NNC(=O)c1ccncc1	.	/	/	.	/	.	/	/
CCn1nc(C(=O)NNC(=O)COc2ccccc2C)c2ccccc2c1=O	.	.	.	.	.	.	/	/
NS(=O)(=O)c1ccc(N/N=C/C=C/c2ccccc2[N+](=O)[O-])cc1	.	.	.	.	82	.	.	25
O=C1N/C(=C\c2ccsc2)C(=O)N1Cc1ccc(F)cc1	.	.	.	.	.	.	/	/
CCc1nc(NCCCn2ccnc2)c2oc3ccccc3c2n1	.	.	.	.	109	.	114	41
CN(C)S(=O)(=O)c1cccc(COC(=O)c2ccc(Cl)cc2O)c1	.	.	.	.	.	.	/	/
